Test results reported in PubChem BioAssay (NCI).
About 79,000 compounds went through this panel and 15% of them were active in at least one assay; those are over-represented in the sample as a whole. The source made the active and inactive calls. Cut-off read from the data, not from the text of the source: active = growth inhibition above about 70%; inactive = the rest.

Test: NCI Yeast Anticancer Drug Screen. Data for the mec2-1 strain (AID 157)
Settings: S. cerevisiae mec2-1 strain, at 50.0 µM, hits give high values
Outline: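 Each compound was tested on mec2-1 yeast, a strain altered in DNA damage repair or cell cycle control. Growth inhibition is reported relative to vehicle.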

Row | SMILES | growth inhibition
1 | CCCCC#C[I+]c1ccccc1 | 93% (active)
2 | CCOC(=O)C1C(c2cccc(OC)c2O)c2cc3c(cc2OC1(C)N1CCCC1)OCO3 (centres undefined) | 16.4% (inactive)
3 | Nc1ncnc2nn(C3OC(CO)C(O)C3O)nc12 (centres undefined) | -26.2% (inactive)
4 | Nc1nc(-c2ccc3c(c2)Sc2ccccc2O3)cs1 | 65.3% (inactive)
5 | O=C1C=CC(Nc2cccc([N+](=O)[O-])c2)C1Nc1cccc([N+](=O)[O-])c1 (centres undefined) | 89.2% (active)
6 | O=C(CC(=O)c1ccccc1)CC(=O)c1ccccc1 | 68.5% (inactive)
7 | Fc1ccc(CSC(=S)Nc2ccc(Br)cc2)cc1 | 90% (active)
8 | Cc1cc([N+](=O)[O-])c2nnnn2c1 | 1.4% (inactive)
9 | CN(c1ccc(C(N)=O)cc1)c1c(O)c2ccccc2[nH]c1=O | 6.8% (inactive)
10 | O=C(/C=C\c1cccc2ccccc12)c1ccccn1 | 93.5% (active)
11 | COc1ccc2c(c1)CCc1c(CO)c(COC(=O)NC(C)C)n(C)c1-2 | 97.7% (active)
12 | O=C1CC(O)CC(=O)C1=C(O)CCCCCCCCCCc1ccccc1 (centres undefined) | 85.3% (active)
13 | CC1CCN(CCCOC(=O)c2ccccc2)CC1 | 30.5% (inactive)
14 | Cc1ccc(S(=O)(=O)OC2COC3C(OS(=O)(=O)c4ccc(C)cc4)COC23)cc1 (centres undefined) | 9.8% (inactive)
15 | Cc1nn(C(=S)S)c(C)c1N=Nc1cccc(F)c1 | 46.1% (inactive)
16 | O=C1C(=Cc2ccccc2O)N=C(c2ccccc2)N1n1c(-c2ccccc2)nc2ccccc2c1=O | 49.2% (inactive)
17 | O=C1/C(=C/c2ccccc2)CNC/C1=C\c1ccccc1 | 99.3% (active)
18 | Cc1cc(Br)c(P(=O)(O)O)cc1[N+](=O)[O-] | 42.7% (inactive)
19 | Oc1cc(Cc2ccccc2)c(Cc2ccccc2)cc1O | 91% (active)
20 | O=S1(=O)CCN(c2ccccc2CC(c2c[nH]c3ccccc23)c2c[nH]c3ccccc23)CC1 | 74.8% (active)

Row | SMILES | growth inhibition
21 | CCCCCC(O)C(C)CO (centres undefined) | -7.6% (inactive)
22 | Cc1cc(=O)c2cc(N=Cc3ccc([N+](=O)[O-])o3)ccc2o1 | 17.9% (inactive)
23 | CN(C)C(=S)/N=c1\ssc(=S)n1Cc1ccco1 | -3.4% (inactive)
24 | O=[N+]([O-])c1ccc2nc(Nc3ccccc3)c(Nc3ccccc3)nc2c1 | 77.8% (active)
25 | CC(=O)NC(CCC(=O)O)C(=O)O.[NH-]C1CCCCC1[NH-].[Pt+2] (centres undefined) | 99.3% (active)
26 | CC(=O)Oc1c2c(c(C)c3ccccc13)C(=O)c1cccnc1C2=O | 98.8% (active)
27 | C=C1C(=O)OC2C(C)C3C=CC(=O)[C@@]3(C)C(OC(=O)/C(C)=C/C)C1[C@@H]2OC(C)=O (some centres undefined) | 88.5% (active)
28 | O=C(O)/C=C/c1ccc2c(c1)CC1(Cc3ccccc3C1)C2 | 66.2% (inactive)
29 | C(=C\c1ccc(-[n+]2nc(-c3ccccc3)nn2-c2ccccc2)cc1)/c1ccccc1 | 93.4% (active)
30 | O=CC(O)C(O)C(O)C(O)C(=O)NCCCCCCCCCCCCNC(=O)C(O)C(O)C(O)C(O)C=O (centres undefined) | 12.2% (inactive)
31 | CCCCCCCCCCN(CCCCCCCCCC)CC(O)c1cc(-c2ccccc2)nc2ccccc12 (centres undefined) | 21.9% (inactive)
32 | CC1(C)C(=O)C(C(Cl)(Cl)Cl)=C(Cl)C(=O)C1(Cl)Cl | 42.1% (inactive)
33 | Cc1cccc2c1CC1(C2)Cc2c(C)cccc2C1=O (centres undefined) | 42.1% (inactive)
34 | Oc1c(Cl)cc(C(c2cc(Cl)c(O)c(Cl)c2)C(c2cc(Cl)c(O)c(Cl)c2)c2cc(Cl)c(O)c(Cl)c2)cc1Cl | 95.8% (active)
35 | Cc1ccc(S(=O)(=O)NC(Cc2ccccc2)C(=O)CCl)cc1 (centres undefined) | 92.8% (active)
36 | CCOC(=O)/C(C#N)=C/c1coc2cc(C)cc(C)c2c1=O | 90.4% (active)
37 | CN(C)/N=C\C1CC=CCC1 (centres undefined) | 5.35% (inactive)
38 | NCC(=O)N/N=C/c1ccc([N+](=O)[O-])o1 | 44.3% (inactive)
39 | CCc1cc(CC)c(-c2ccco2)c(COC(=O)NC)c1 | 94.2% (active)
